# According to PubChem BioAssay (NCI):
# Compounds without any hit were thinned out: in the full panel of roughly 83,000, 20% have a hit.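 In brief: 96-well plates, 48 h treatment, single concentration, percent growth endpoint.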 Values without a mark were called inactive. Activity calls are given as the source filed them. The calls were made as follows: active = growth percent below 10; inactive = the rest.
# Assays:
# Assay in all cases: NCI-60 one-dose screen, 48 h (100 = growth as untreated, 0 = no growth, -100 = all killed)
# Conditions in all cases: 10 µM unless noted
# NCI-H23 lung = system: NCI-H23 lung
# NCI-H226 lung = system: NCI-H226 lung
# NCI-H322M lung = system: NCI-H322M lung
# HOP-62 NSCLC = system: HOP-62 NSCLC
# NCI-H460 lung = system: NCI-H460 lung
# HOP-92 NSCLC = system: HOP-92 NSCLC
# NCI-H522 lung = system: NCI-H522 lung
# A549/ATCC NSCLC = system: A549/ATCC NSCLC
# 786-0 renal = system: 786-0 renal
# COLO 205 colon = system: COLO 205 colon
# DU-145 prostate = system: DU-145 prostate
# MALME-3M melanoma = system: MALME-3M melanoma
# MDA-MB-231 breast = system: MDA-MB-231 breast
# RXF 393 renal = system: RXF 393 renal
# SF-268 CNS = system: SF-268 CNS
# SF-295 CNS = system: SF-295 CNS
# SF-539 CNS = system: SF-539 CNS
# UACC-257 melanoma = system: UACC-257 melanoma
# M14 melanoma = system: M14 melanoma
# K-562 leukemia = system: K-562 leukemia
SMILES,growth (NCI-H23 lung),growth (NCI-H226 lung),growth (NCI-H322M lung),growth (HOP-62 NSCLC),growth (NCI-H460 lung),growth (HOP-92 NSCLC),growth (NCI-H522 lung),growth (A549/ATCC NSCLC),growth (786-0 renal),growth (COLO 205 colon),growth (DU-145 prostate),growth (MALME-3M melanoma),growth (MDA-MB-231 breast),growth (RXF 393 renal),growth (SF-268 CNS),growth (SF-295 CNS),growth (SF-539 CNS),growth (UACC-257 melanoma),growth (M14 melanoma),growth (K-562 leukemia)
CCc1nc(N)nc(N)c1C#CC(C)c1cc(-c2ccnc(C)c2)c2oc(C)nc2c1 (centres undefined),5.82% (active),44.7%,25.3%,-2.79% (active),2.7% (active),-0.67% (active),18.2%,3.87% (active),6.31% (active),0.792% (active),8.31% (active),36.7%,25.6%,-5.33% (active),1.29% (active),5.73% (active),-27.3% (active),30.9%,-9.02% (active),
CCOC(=O)C(C)(C#N)C1C=CCCC1 (centres undefined),83.3%,97.9%,80.4%,89.8%,98.8%,78.2%,104%,92.5%,87%,106%,97.1%,102%,95.5%,98.8%,93.8%,84.3%,91.8%,93.6%,81.2%,
Cc1ccc(C(SCC(N)C(=O)O)(c2ccccc2)c2ccc(C)cc2)cc1 (centres undefined),12.6%,56.3%,29.4%,31.9%,9.22% (active),-10.1% (active),-19% (active),-2.96% (active),25.1%,-3.13% (active),-43.8% (active),19.8%,-12.7% (active),,20.5%,14.7%,-5.21% (active),,-34.4% (active),
Cc1cc(N2CCCC2)nc(NC2CCCC(Nc3ccnc4cc(Cl)ccc34)C2)n1 (centres undefined),-41.4% (active),-56.2% (active),-42.6% (active),-84.4% (active),-66.3% (active),-82.7% (active),-76.3% (active),-88.6% (active),-91.1% (active),-90.7% (active),-21.8% (active),-80.4% (active),-77% (active),-84.5% (active),-36.7% (active),-80.8% (active),-92.5% (active),-84.3% (active),-83.6% (active),
CCOc1ccc(-n2nc(C(=O)Nc3ccccc3)nc2-c2cc(OC)c(OC)c(OC)c2)cc1,66.6%,80%,67.6%,55.7%,27.9%,46%,22.8%,41.4%,69.4%,22.1%,89.6%,54.5%,43.9%,69.2%,76.5%,34%,62%,66.4%,38%,
CN(C)c1ccc(NC(=O)c2ccc(/C=C/C(=O)c3ncc[nH]3)cc2)cc1,59.8%,89.1%,76.1%,54.7%,25.4%,94.1%,59.4%,63.1%,47.1%,37.6%,20.2%,87.9%,71.8%,67.4%,56.2%,74.6%,6.24% (active),91.7%,67.8%,
COc1ccc(-c2cc(-c3ccc(Nc4ccnc5cc(Cl)ccc45)cc3)nc(N3CCOCC3)n2)cc1,68%,69.4%,87%,81.6%,13.3%,67.2%,48%,12.3%,69.6%,44.7%,21.7%,-39.1% (active),52.4%,34.9%,72.1%,94.6%,-41.1% (active),79%,12.9%,
CC(C)(C)CC(C)(C)c1ccc(OCCOCC[N+](C)(C)Cc2ccccc2)cc1,2.23% (active),31.6%,47.7%,-56.7% (active),1.33% (active),-58.7% (active),-44.9% (active),25.5%,,-86.5% (active),39.4%,-16.4% (active),-88.2% (active),0.0752% (active),-54.1% (active),41.8%,-64.9% (active),-90.8% (active),-27.5% (active),-35.4% (active)
Oc1ccc(N=Cc2ccccc2O)cc1,92.3%,113%,90.6%,93.6%,96.4%,75.3%,81.3%,101%,93.4%,120%,103%,73.6%,99.7%,,93.4%,107%,79.9%,,94.2%,
CCCCC(=O)OCC1OC(n2cnc3c(=S)nc[nH]c32)C(OC(=O)CCCC)C1OC(=O)CCCC (centres undefined),27.5%,31.4%,36.4%,25.4%,30.3%,20.2%,34.5%,39.8%,20.5%,38.8%,32%,49.5%,35.6%,,39%,30.3%,20.2%,,10.4%,
COc1cc2nnc3c4cccnc4[nH]c3c2cc1OC,89.6%,40.5%,110%,96.9%,25.6%,-40.8% (active),-75.7% (active),47.2%,7.43% (active),50.2%,37.6%,-3.59% (active),45.9%,,19.4%,67.4%,54.9%,-33.4% (active),81.2%,
COc1ccc(C2C(C#N)=C(N)Oc3n[nH]c(-c4cccs4)c32)cc1I (centres undefined),92.8%,98.3%,102%,81.7%,101%,88.2%,83.2%,87.1%,99.1%,117%,107%,102%,102%,93.9%,91.2%,94.4%,85.6%,89.4%,90%,
N#Cc1nnn(-c2ccc(S(N)(=O)=O)cc2)c1NCC(=O)c1ccccc1,98%,88.2%,91.2%,91.7%,101%,86.6%,83.9%,93.3%,102%,104%,106%,96.4%,95.1%,113%,93.6%,100%,116%,88.4%,97.5%,
CC(=O)OCCC/C(=C/c1cc2ccccc2c2ccccc12)[N+](=O)[O-],-76.5% (active),-51.6% (active),58.2%,-61.3% (active),-18.5% (active),-76% (active),-59.9% (active),-94.6% (active),-89.5% (active),-85.9% (active),-100% (active),-71% (active),-54.3% (active),,-89.6% (active),7.66% (active),-100% (active),,-69.9% (active),
CC1(C)CC[C@]2(C(=O)Nc3ccccn3)CC[C@]3(C)C(=CC[C@@H]4[C@@]5(C)C/C(=C/c6cccnc6)C(=O)C(C)(C)[C@@H]5CC[C@]43C)[C@H]2C1,35.9%,47.8%,79.1%,54.7%,10.6%,57.7%,,27.3%,43.2%,4.76% (active),53.2%,48.3%,73.2%,33.3%,53.5%,38.1%,51.6%,26.2%,35.6%,18.7%
CCCCC[C@H]1C/C=C2/C(=O)C=C[C@@H]2C/C=C\CCCC(=O)O1,-17.4% (active),-65.1% (active),-52.7% (active),-46.3% (active),-1.5% (active),-39.5% (active),-78.4% (active),-23.6% (active),-76.4% (active),-47.6% (active),-32.4% (active),-24.8% (active),7.59% (active),-89.9% (active),3.72% (active),-33.5% (active),-71.4% (active),-49.4% (active),-29.3% (active),
COc1ccc(C(=O)/C=C/c2cccnc2Nc2cc(OC)c(OC)c(OC)c2)cc1,59.2%,41%,80.5%,48%,5.28% (active),49.3%,14.8%,23.6%,39.2%,38.6%,31.9%,80.5%,49%,12.9%,14.9%,27.4%,4.67% (active),35.8%,42.7%,
